# Laboratory results reported in article PMC4336329 (PLoS ONE, 2015).
# The campaign covered roughly 310,000 compounds. About 14,000 (4.5%) showed an effect of 50% or more. Effects have a minus sign here. What follows is part of a selection rich in strong results, with near analogues and random picks from the rest.
# Biological target: human ether-à-go-go-related gene (hERG) potassium channel (human, UniProt Q12809)
# Assay: primary screen, population patch clamp on CHO cells stably expressing hERG; higher = less effect of the substance
# 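Note: peak tail current of the secondary pulse compared with the same well before compound.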
# Chain of human ether-à-go-go-related gene (hERG) potassium channel (Q12809 whole entry, looked up): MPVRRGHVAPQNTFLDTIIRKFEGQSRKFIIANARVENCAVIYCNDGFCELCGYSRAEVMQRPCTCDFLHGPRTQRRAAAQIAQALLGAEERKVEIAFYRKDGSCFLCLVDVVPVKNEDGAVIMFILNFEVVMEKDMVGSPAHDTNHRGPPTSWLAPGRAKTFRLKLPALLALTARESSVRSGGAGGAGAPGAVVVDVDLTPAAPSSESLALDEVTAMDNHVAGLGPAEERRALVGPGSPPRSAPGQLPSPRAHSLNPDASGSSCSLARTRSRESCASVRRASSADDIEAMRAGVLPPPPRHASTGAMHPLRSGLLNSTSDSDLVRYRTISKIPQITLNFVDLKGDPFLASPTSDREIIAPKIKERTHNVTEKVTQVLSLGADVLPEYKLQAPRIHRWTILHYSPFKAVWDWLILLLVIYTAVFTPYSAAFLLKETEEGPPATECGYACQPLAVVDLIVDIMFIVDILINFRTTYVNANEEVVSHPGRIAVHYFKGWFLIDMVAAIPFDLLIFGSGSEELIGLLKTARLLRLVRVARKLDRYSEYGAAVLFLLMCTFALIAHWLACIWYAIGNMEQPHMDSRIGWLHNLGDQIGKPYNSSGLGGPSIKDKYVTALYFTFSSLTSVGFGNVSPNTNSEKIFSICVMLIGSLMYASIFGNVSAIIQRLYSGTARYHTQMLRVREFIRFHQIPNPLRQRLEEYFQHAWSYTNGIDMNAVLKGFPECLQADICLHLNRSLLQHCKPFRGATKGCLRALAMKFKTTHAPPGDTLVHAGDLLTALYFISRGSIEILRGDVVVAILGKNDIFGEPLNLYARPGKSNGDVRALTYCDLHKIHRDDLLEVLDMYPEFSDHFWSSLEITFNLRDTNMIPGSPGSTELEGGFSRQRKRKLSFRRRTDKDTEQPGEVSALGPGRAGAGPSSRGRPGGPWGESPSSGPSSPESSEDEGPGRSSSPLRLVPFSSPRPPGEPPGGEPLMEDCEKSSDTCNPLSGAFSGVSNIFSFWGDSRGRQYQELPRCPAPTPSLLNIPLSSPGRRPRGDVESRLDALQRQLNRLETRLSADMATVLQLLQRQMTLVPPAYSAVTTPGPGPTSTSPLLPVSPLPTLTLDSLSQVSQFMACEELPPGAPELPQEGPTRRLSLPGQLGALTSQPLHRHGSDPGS
row,Structure (SMILES),"hERG current change (%, negative = inhibition) at 10uM [%]"
1,NC(=O)c1ccc(-n2nnnc2SCC(=O)Nc2ccccc2F)cc1,18.9
2,COc1ccccc1NC(=O)C(=O)NCC(c1ccco1)N1CCc2ccccc21 (centres unmarked),-1.64
3,NS(=O)(=O)c1ccc(CCNC(=O)C2CCN(S(=O)(=O)c3cnc[nH]3)CC2)cc1,-2.97
4,CCN(CC)CCN(C(=O)CCOc1ccccc1)c1nc2ccc(F)cc2s1.Cl,-8.61
5,O=C(C1=C[C@@H](C2CCCCC2)C[C@@H](OCCCCO)O1)N1CCN(Cc2ccc3c(c2)OCO3)CC1,-45.1
6,Cc1ccccc1C(=O)NC1CCN(CC(=O)NCc2cccs2)CC1,6.14
7,Cc1ccccc1NC(=S)N(CCN(C)C)C(C)c1cccnc1 (centres unmarked),-50.1
8,CC(C)CCNC(=O)c1ccc2c(c1)ncn2C1CCCC1,-54.8
9,Cc1nc2nc(SCC(=O)Nc3cccc(F)c3)[nH]c2cc1Br,23.2
10,O=C(COC(=O)CCC(=O)c1cccs1)Nc1cc(S(=O)(=O)N2CCOCC2)ccc1Cl,-53.5
11,CCCCN(CC)CCNC(=O)C1CCN(S(=O)(=O)c2cccc3nsnc23)CC1,-11
12,O=C(COC(=O)/C=C/c1ccc([N+](=O)[O-])cc1)NCc1ccccc1,2.07
13,O=C(Nc1cc(Cl)ccc1-n1cncn1)c1cc(S(=O)(=O)N2CCOCC2)ccc1F,-34.7
14,COc1cccc2cc(/C(=N/O)c3ccc(Br)cc3)oc12,5.41
15,CCCOc1ccc(/C=N/NC(=O)C(C)Sc2ccccn2)cc1OCC (centres unmarked),14.9
16,Cc1cc(C)n(-c2ccc(Cl)c(C(=O)OCC(=O)N3CCCCC3C)n2)n1 (centres unmarked),-4.12
17,O=C(CN1CCN(S(=O)(=O)c2ccc(Br)cc2)CC1)Nc1ccc2c(c1)OCCO2,-27.9
18,CN1CCc2c(sc(NC(=O)c3ccc(S(=O)(=O)N4CCCCCC4)cc3)c2C(N)=O)C1,5.51
19,CCOc1ccc(N(CC(=O)Nc2ccccc2C(=O)N2CCOCC2)S(=O)(=O)c2ccc(F)cc2)cc1,-30.5
20,O=C(c1ccc2c3n(nc2c1)-c1ccccc1CO3)N1CCOCC1,-8.48
21,OCC1(Cc2ccc(Cl)cc2)CCN(Cc2ccc(Oc3ncccn3)cc2)CC1,-74.1
22,CCOCCCNC(=O)C(C)NS(=O)(=O)c1ccc(C)cc1 (centres unmarked),4.29

row,Structure (SMILES),"hERG current change (%, negative = inhibition) at 10uM [%]"
1,COC(=O)c1sc(NC(=O)c2cnccn2)c(C(=O)OC)c1C,18.7
2,Cc1nc(NC(=O)/C=C/c2ccccc2)sc1C(=O)Nc1ccccc1Cl,13.3
3,O=C(COC(=O)/C=C/c1ccc(Cl)cc1Cl)Nc1cc(C(F)(F)F)ccc1N1CCOCC1,8.56
4,C[C@@H]1CC=C[C@H]2[C@H]1C(=O)N(Cc1ccccc1)[C@H]2c1ccoc1,3.54
5,COc1ccc(Cn2c(-c3ccco3)nc3oc4cc(OC)ccc4c(=O)c3c2=O)cc1,-31.4
6,CCC1C(=O)CC(c2ccccc2)NC1c1ccccc1 (centres unmarked),-21.4
7,Cc1ccc(N2CC(C(=O)N3CCCCC3)CC2=O)cc1C (centres unmarked),-21.2
8,CC(=O)COc1ccc2c(-c3ccccc3)cc(=O)oc2c1,-1.91
9,CCN1C(C(=O)c2ccccc2)=C(Nc2ccccc2C)c2ccccc2S1(=O)=O,-4.84
10,CC(C)(C)C(=O)Nc1c2c(nn1-c1ccc(F)cc1)CSC2,13.4
11,O=C(c1ccco1)N1CCN(c2ccc([N+](=O)[O-])cc2F)CC1,-64.9
12,COc1ccc(N(CC(=O)N2CCc3ccccc3C2)S(=O)(=O)c2ccccc2)cc1,-32.1
13,O=C(c1cccnc1)N1N=C(C2CCCCC2)CC1(O)C(F)(F)F (centres unmarked),-0.742
14,C#CCOC(=O)c1ccccc1C(=O)O,7.07
15,COc1ccc(N2CCN(CC(O)COC(c3ccc(F)cc3)c3ccc(F)cc3)CC2)cc1.O=C(O)C(=O)O (centres unmarked),-81.6
16,CCOC(=O)N1CCN(Cc2nc3ccc([N+](=O)[O-])cc3c(=O)n2-c2ccc(OC)cc2OC)CC1,-46.1
17,Cn1c(CS(=O)Cc2c(Cl)cccc2Cl)nnc1SCc1ccc(Cl)cc1 (centres unmarked),-56.2
18,C[C@@H]1O[C@@H](Oc2c(-c3cc(O)c(O)c(O)c3)oc3cc(O)cc(O)c3c2=O)[C@H](O)[C@H](O)[C@H]1O,4
19,c1ccc(CCc2nn3c(-c4ccncc4)nnc3s2)cc1,-53.9
20,Clc1cccc(CN2CCN(c3nc4nonc4nc3NC3CC3)CC2)c1,-65.4
21,CN(C)CCCN(C(=O)c1ccc(S(=O)(=O)N2CCCCCC2)cc1)c1nc2ccc(Br)cc2s1.Cl,-22
22,Cc1ccc(CN2CC(C(=O)Nc3ccc(S(=O)(=O)Nc4cc(C)nc(C)n4)cc3)CC2=O)cc1 (centres unmarked),15.6
